Source: a collection of fitness landscapes (doi:10.1016/j.celrep.2020.107928)
The full ranking holds about 81,000 sequences; the median of “one-hybrid fitness for binding NBS DNA” is about -0.1, and the highest 2% start at about 0.36. The list comes from a sample in which the highest values are over-represented; it also holds similar and randomly drawn sequences.

B1: Caulobacter ParB omega fusion; a variant is named by its letters at X, in order, B8GW30 (parent)
chain: MESVVVGEPGMSEGRRGLGRGLSALLGEVDAAPAQAPGEQLGGSREAPIEILQRNPDQPRRTFREEDLEDLSNSIREKGVLQPILVRPSPDTAGEYQIVAGERAWRAAQRAGLKTVPIMVRELDDLAVLEIGIIENVQRADLNVLEEALSYKVLMEKFERTQENIAQTIGKSXSHVANXMRLLXLPDEVQSYLVSGELTAXHARAIAAAADPVALAKQIIEGGLSVRETEALARKAPNLSAGKSKGGRPPRVKDTDTQALESDLSSVLGLDVSIDHRGSTGTLTITYATLEQLDDLCNRLTRGI

Variants of: B1
Assay: one-hybrid fitness for binding NBS DNA (the Noc-binding site; scaled: cognate 1, non-cognate 0); higher = stronger binding
Conditions: with NBS DNA site
Procedure, shortened: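 Caulobacter ParB libraries with four specificity codons randomised were screened by bacterial one-hybrid selection in the E. coli USO strain, using a HIS3 reporter whose site lies 19 bp from the promoter. Selection ran for 48 hours at 37°C on M9 lacking histidine, with 0.1 mM IPTG and 5 mM 3-AT. Plasmids were Illumina-sequenced before and after selection, three replicate libraries were pooled, and variants with under 10 reads were dropped. Fitness is the log change in each variant's read ratio to wild type, rescaled against the cognate and non-cognate sites.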

Variant | one-hybrid fitness for binding NBS DNA
QMML | ≤ 0.2
QRMM | 0.334
QRMF | 0.25
QKMC | ≤ 0.2
QPMR | ≤ 0.2
TRYK | ≤ 0.2
DMET | ≤ 0.2
PFSA | ≤ 0.2
KETI | ≤ 0.2
TMKT | ≤ 0.2
FTAV | ≤ 0.2
TYAQ | ≤ 0.2
DFDS | ≤ 0.2
QHMD | ≤ 0.2
QHMH | ≤ 0.2
QLMP | ≤ 0.2
QHMR | 0.512
QLMD | ≤ 0.2
QLMR | 0.437
PNHV | ≤ 0.2
LLMW | ≤ 0.2
LSGP | ≤ 0.2
QMTN | ≤ 0.2
QATN | ≤ 0.2
QITR | 0.417
QVTS | 0.257

Variant | one-hybrid fitness for binding NBS DNA
QMTP | ≤ 0.2
QITH | ≤ 0.2
QMTR | 0.568
QATP | ≤ 0.2
QATR | 0.507
QVTD | ≤ 0.2
QITP | ≤ 0.2
QVTR | 0.38
AEVC | ≤ 0.2
LDTD | ≤ 0.2
DQQR | ≤ 0.2
PSGT | ≤ 0.2
DSIE | ≤ 0.2
WSFT | ≤ 0.2
GPRS | ≤ 0.2
PFKM | ≤ 0.2
QQPY | ≤ 0.2
QSTP | ≤ 0.2
QTTR | 0.794
QTTF | ≤ 0.2
QTTQ | 0.242
QHTR | 0.527
QKTR | 0.646
QKTH | 0.241
QHTD | ≤ 0.2
QSTD | ≤ 0.2

Variant | one-hybrid fitness for binding NBS DNA
QHTH | ≤ 0.2
QKTK | ≤ 0.2
QSTR | 0.531
HRSV | ≤ 0.2
ENSS | ≤ 0.2
DMPS | ≤ 0.2
GDPL | ≤ 0.2
ACNS | ≤ 0.2
TMDS | ≤ 0.2
PAFY | ≤ 0.2
QPEV | ≤ 0.2
IHVS | ≤ 0.2
GGTE | ≤ 0.2
HVRY | ≤ 0.2
QLTR | 0.487
QCTR | 0.637
QPTR | ≤ 0.2
QLTD | ≤ 0.2
QLTN | ≤ 0.2
DRTR | ≤ 0.2
QNTR | 0.223
QRTR | 1.01
NRTR | ≤ 0.2
PNSR | ≤ 0.2
QDFN | ≤ 0.2
VVTR | ≤ 0.2

Variant | one-hybrid fitness for binding NBS DNA
ASAC | ≤ 0.2
AKMS | ≤ 0.2
VYSF | ≤ 0.2
GLYG | ≤ 0.2
HCDP | ≤ 0.2
RLWR | 0.248
RLGN | ≤ 0.2
RLGH | ≤ 0.2
RLPR | ≤ 0.2
RLNN | ≤ 0.2
RLSC | ≤ 0.2
RLSR | 0.43
RLGR | 0.443
RLYR | 0.385
RLNR | 0.526
RLDR | ≤ 0.2
RLSK | ≤ 0.2
PRNP | ≤ 0.2
HRFS | ≤ 0.2
YKLT | ≤ 0.2
CNVC | ≤ 0.2
CNLW | ≤ 0.2
RLHM | ≤ 0.2
RLLR | 0.32
RLQR | 0.43
RLQY | ≤ 0.2

Variant | one-hybrid fitness for binding NBS DNA
RLCR | 0.412
RLHR | 0.491
RLIR | 0.21
RLCS | 0.334
RLCN | ≤ 0.2
RLHD | ≤ 0.2
RLRR | 0.673
RLQQ | ≤ 0.2
HQQG | ≤ 0.2
GCLR | ≤ 0.2
YYLT | ≤ 0.2
TQHV | ≤ 0.2
RMVQ | ≤ 0.2
WTKW | ≤ 0.2
SRPI | ≤ 0.2
QRDF | ≤ 0.2
QRRF | 0.418
QSRF | 0.265
QTYF | ≤ 0.2
QRYF | 0.227
QPRF | ≤ 0.2
QTRF | 0.446
QCRF | 0.423
QTDF | ≤ 0.2
NNNK | ≤ 0.2
WGNT | ≤ 0.2

Variant | one-hybrid fitness for binding NBS DNA
AIMG | ≤ 0.2
NWSC | ≤ 0.2
HMTV | ≤ 0.2
SYSV | ≤ 0.2
RCDA | ≤ 0.2
RPNA | ≤ 0.2
RSDA | ≤ 0.2
RRNA | 0.679
RCNA | 0.298
RRDA | 0.463
VHDS | ≤ 0.2
RQYA | ≤ 0.2
PMCY | ≤ 0.2
RSCN | ≤ 0.2
RCCR | 0.45
RHCP | ≤ 0.2
RHCR | 0.37
RFCR | ≤ 0.2
RHCH | ≤ 0.2
RICR | 0.369
RSCR | 0.38
RICN | ≤ 0.2
RPCR | ≤ 0.2
RICH | ≤ 0.2
RSCH | ≤ 0.2
